Experimental data published in PubChem BioAssay.
Activity calls are given as the source filed them.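 How the source made its calls: active means compounds killing one labelled cell type while sparing the other, by normalised counts and ratio limits, not self-fluorescent; inactive means the rest.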

Assay: EMT-state selective cytotoxicity in co-culture – imaging, PC-3E GFP, TEM4-18 mCherry, primary screen (AID 1345086);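 further: cells exposed to compound for 72 h before imaging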;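 on red/green cell ratio (normalised): normalised mesenchymal count divided by normalised epithelial count so high means epithelial killing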
Details: PC-3E GFP / TEM4-18 mCherry co-culture, imaging cell counts, at 1 µM; for red/green cell ratio (normalised): actives lie on both sides, counts scaled to control wells, 1 = unselective
[1] = measured here: epithelial PC-3E GFP cell survival
[2] = measured here: mesenchymal TEM4-18 mCherry cell survival

| Compound | red/green cell ratio (normalised) | normalised cell number [1] | normalised cell number [2] |
| --- | --- | --- | --- |
| C[C@H]1CC[C@@H](C(C)(C)O)CC2=C1CC[C@@H]2C | 1.27 (inactive) | 0.71 | 0.91 |
| CC(C)CCCC(C)[C@H]1CCC2C3C(=O)C=C4C[C@@H](O)CC[C@]4(C)C3CC[C@@]21C (stereo partly specified) | 0.98 (inactive) | 0.98 | 0.95 |
| NC(=O)c1cc(F)c(F)cc1F | 0.98 (inactive) | 1.12 | 1.09 |
| Cc1c(F)c(F)cc(C(=O)NC(=O)NC2CC2)c1F | 1 (inactive) | 1.02 | 1.02 |
| COC(=O)C[C@H]1C(C)(C)C(=O)[C@@H]2CC3C4=CC(=O)O[C@@H](c5ccoc5)[C@]4(C)CCC3C1(C)C2=O (stereo partly specified) | 1.11 (inactive) | 0.84 | 0.94 |
| COC(=O)c1cc(Br)ccc1Cl | 1.04 (inactive) | 1.12 | 1.17 |
| Cc1cc2c(CO)cc(O)cc2o1 | 1 (inactive) | 0.92 | 0.92 |
| O=C(O)C(O)[C@H](O)[C@H](O)[C@H](O)[C@H](O)CO (stereo partly specified) | 1.28 (inactive) | 1.07 | 1.37 |
| C[C@H](Cc1cc(O)cc(O)c1C(=O)O[C@H](C)CC(=O)O[C@H](C)Cc1cc(O)cc(O)c1C(=O)O[C@H](C)CC1Cc2cc(O)cc(O)c2C(=O)O1)OC(=O)C[C@@H](C)O (stereo partly specified) | 0.98 (inactive) | 0.85 | 0.83 |
| CC(C)(O)CC[C@@H](O)[C@](C)(O)C1CC[C@@]2(O)C3=CC(=O)C4C[C@@H](O)[C@@H](O)C[C@]4(C)C3CC[C@]12C (stereo partly specified) | 0.93 (inactive) | 0.94 | 0.88 |
| CC1CCCC(O)/C=C/C(O)C(=O)c2c(O)cc(O)cc2CC(=O)O1 (stereo unspecified) | 1.11 (inactive) | 0.89 | 0.99 |
| COC(=O)C1O[C@H](O[Si](C)(C)C(C)(C)C)[C@@H](O)[C@@H](OC(=O)c2ccccc2)C1OC(=O)c1ccccc1 (stereo partly specified) | 0.98 (inactive) | 1.18 | 1.15 |
| NCCC[C@H](N)CC(=O)NC1CNC(=O)[C@H]([C@H]2C[C@H](O)N=C(N)N2)NC(=O)/C(=C/NC(N)=O)NC(=O)[C@H](CO)NC(=O)[C@H](CO)NC1=O (stereo partly specified) | 0.82 (inactive) | 1.24 | 1.02 |
| CC(CC(=O)N1CCOC1=O)N1C(=S)SC[C@H]1c1ccccc1 (stereo partly specified) | 0.8 (inactive) | 1.08 | 0.87 |
| O=C(Cc1ccccc1)NCC1O[C@@H](OC2C(NC(=O)Cc3ccccc3)C[C@@H](NC(=O)Cc3ccccc3)[C@H](OC3OC(COS(=O)(=O)O)[C@@H](OS(=O)(=O)O)[C@H](NC(=O)Cc4ccccc4)[C@H]3OS(=O)(=O)O)[C@H]2OS(=O)(=O)O)[C@H](OS(=O)(=O)O)[C@@H](OS(=O)(=O)O)C1OS(=O)(=O)O (stereo partly specified) | 1.14 (inactive) | 0.9 | 1.03 |
| CC1CCC2OC2C/C=C/C(=O)c2c(O)cc(O)cc2CC(=O)O1 (stereo unspecified) | 0.83 (inactive) | 0.88 | 0.73 |
| Cc1ccc(S[C@H]2OC(COS(=O)(=O)c3ccc(C)cc3)C(O)[C@@H]3OC(=O)N[C@H]23)cc1 (stereo partly specified) | 0.86 (inactive) | 1.19 | 1.02 |
| CCOC(=O)O[C@]1(C(=O)COC(=O)CC)CCC2C3CCC4=CC(=O)C=C[C@]4(C)C3[C@@H](O)C[C@@]21C (stereo partly specified) | 0.87 (inactive) | 1.29 | 1.13 |
| COc1c(F)c(F)cc(C(N)=O)c1F | 1.04 (inactive) | 0.96 | 0.99 |

| Compound | red/green cell ratio (normalised) | normalised cell number [1] | normalised cell number [2] |
| --- | --- | --- | --- |
| COC1=N[C@@](OC)(C(C)C)C(=O)N[C@@]1(O)[C@H](O)c1ccccc1 | 0.8 (inactive) | 1.21 | 0.96 |
| CC(=O)OCC(=O)[C@@]1(O)CCC2C3C[C@H](C)C4=CC(=O)C=CC4(C)C3[C@@H](O)CC21C (stereo partly specified) | 1.09 (inactive) | 1.16 | 1.27 |
| CO[C@@H]1CC(=O)c2cccc3c2C12Oc1ccc(O)c4c1[C@](O3)(O2)C1O[C@@H]1[C@@H]4O (stereo partly specified) | 0.98 (inactive) | 1 | 0.98 |
| O=C(NCC1O[C@@H](OC2C(NC(=O)c3ccccc3)C[C@@H](NC(=O)c3ccccc3)[C@H](OS(=O)(=O)O)[C@H]2OC2OC(COS(=O)(=O)O)C(OC3OC(CNC(=O)c4ccccc4)[C@@H](OS(=O)(=O)O)[C@H](OS(=O)(=O)O)[C@H]3NC(=O)c3ccccc3)C2OS(=O)(=O)O)[C@H](NC(=O)c2ccccc2)[C@@H](OS(=O)(=O)O)C1OS(=O)(=O)O)c1ccccc1 (stereo partly specified) | 0.97 (inactive) | 0.96 | 0.93 |
| O=c1cc(-c2ccccc2)oc2cc(O[C@@H]3O[C@H](CO)[C@@H](O)[C@H](O)[C@H]3O)c(O)c(O)c12 | 0.89 (inactive) | 1.13 | 1 |
| O=C1CC(c2ccc(O)cc2)Oc2ccccc21 (stereo unspecified) | 1.07 (inactive) | 1.01 | 1.08 |
| C=CCSC[C@@H](N)C(=O)O | 0.86 (inactive) | 1.23 | 1.06 |
| C=C1OC(=O)[C@]2([C@H](C)C=C[C@H](O)[C@@H]2O)[C@@H]1O | 0.98 (inactive) | 1 | 0.99 |
| COC(=O)C[C@H]1C(C)(C)C(=O)[C@@H]2CC3=C(CC[C@]4(C)C3=CC(=O)O[C@H]4c3ccoc3)C1(C)C2=O | 1.11 (inactive) | 0.96 | 1.06 |
| CC(=O)O[C@@H]1CC2C(C)(C)C(=O)CC[C@]2(C)C2CC[C@@]3(C)[C@H](c4ccoc4)OC(=O)C4OC43[C@@]21C (stereo partly specified) | 1.03 (inactive) | 0.94 | 0.97 |
| O=C(NCc1ccccc1)C1O[C@H](NCc2ccccc2)[C@@H](O)[C@@H](O)C1O (stereo partly specified) | 1.04 (inactive) | 1.09 | 1.13 |
| CC(C)=CCC/C(C)=C\CC1=C(C)C(=O)c2ccccc2C1=O | 0.98 (inactive) | 1.11 | 1.09 |
| CC1CC(=O)c2c(cc3c(-c4c(O)cc(O)c5c(O)c6c(cc45)OC(C)CC6=O)c(O)cc(O)c3c2O)O1 (stereo unspecified) | 0.92 (inactive) | 1.06 | 0.98 |
| CC(=O)O[C@H]1CCC2(C)C3=C(CCC2C1(C)C)[C@@]1(C)CC[C@@H](C(C)CCC=C(C)C)[C@]1(C)CC3 (stereo partly specified) | 1.21 (inactive) | 0.67 | 0.81 |
| COc1ccc2c(c1)CCC1C2CC[C@@]2(C)C1CC[C@@H]2O (stereo partly specified) | 0.78 (inactive) | 1.46 | 1.14 |
| CC1(C)C[C@H]2[C@@]1(O)[C@@H](O)C[C@]1(C)[C@H](O)C=C[C@]21CO | 0.9 (inactive) | 1.19 | 1.07 |
| c1ccc(OCC2CCNC2)cc1 (stereo unspecified) | 0.83 (inactive) | 1.17 | 0.97 |
| OCC(O)C(O)C(O)C(O)C(O)CO (stereo unspecified) | 0.95 (inactive) | 0.96 | 0.91 |
| CC(C)CC1C(=O)OC(C(C)C)C(=O)N(C)C(C(C)C)C(=O)OC(C(C)C)C(=O)N(C)C(C(C)C)C(=O)OC(C(C)C)C(=O)N1C (stereo unspecified) | 0.99 (inactive) | 1.17 | 1.15 |

| Compound | red/green cell ratio (normalised) | normalised cell number [1] | normalised cell number [2] |
| --- | --- | --- | --- |
| CC[C@H](CCC(C)[C@H]1CCC2C3CCC4C[C@@H](O)CC[C@]4(C)C3CC[C@@]21C)C(C)C (stereo partly specified) | 1.11 (inactive) | 0.91 | 1.01 |
| COc1cc(C(=O)O)cc(C)c1C(=O)CC(C)O (stereo unspecified) | 0.9 (inactive) | 1.04 | 0.94 |
| CC(=O)OCC(=O)[C@H]1CCC2C3CC=C4C[C@@H](O)CC[C@]4(C)C3CC[C@@]21C (stereo partly specified) | 0.94 (inactive) | 0.99 | 0.93 |
| COc1cc([C@@]2(C)[C@@H]3[C@@H](C)CCC[C@@H]3C=C[C@@H]2C)oc(=O)c1C=O | 0.92 (inactive) | 1.06 | 0.98 |
| O=C(O)CS | 1.05 (inactive) | 1.25 | 1.3 |
| CC(CC(=O)N1C(=O)OC[C@@H]1Cc1ccccc1)N1C(=S)OC[C@H]1c1ccccc1 (stereo partly specified) | 0.87 (inactive) | 1.17 | 1.02 |
| COC(=O)C12C(C(C)=O)OC(CC(O)C1O)C2C (stereo unspecified) | 0.97 (inactive) | 1.04 | 1.01 |
| CC1CCC2(OC1)OC1CC3C4CCC5C[C@@H](O)CCC5(C)C4=CCC3(C)C1[C@@H]2C (stereo partly specified) | 0.87 (inactive) | 1.08 | 0.94 |
| CC[C@@H]1OC(=O)c2c(OC)cc(=O)oc21 | 1.1 (inactive) | 1.01 | 1.11 |
| CC/C=C1C=C(/C=C/CO)C(=O)O/1 | 1.01 (inactive) | 1.05 | 1.06 |
| CC(CCOc1ccc(C(=O)O)cc1)C(=O)O (stereo unspecified) | 1.1 (inactive) | 1.03 | 1.14 |
| COC(=O)[C@@H]1C(O)CC[C@H]2CN3CCc4c([nH]c5ccccc45)[C@@H]3C[C@@H]21 (stereo partly specified) | 1.2 (inactive) | 0.88 | 1.07 |
| C=C/C(C)=C\CC1[C@](C)(O)CC[C@H]2C(C)(C)CCC[C@]12C (stereo partly specified) | 1.09 (inactive) | 1.11 | 1.2 |
| CC1(C)CC[C@]2(C(=O)O)CC[C@]3(C)C(=CCC4[C@@]5(C)CC[C@H](O)[C@@](C)(CO)C5CC[C@]43C)C2C1 (stereo partly specified) | 0.94 (inactive) | 1.05 | 0.98 |
| CC(=O)OCC1O[C@@H](OC(C)=O)C(NC(=O)OCc2ccccc2)[C@@H](OC(C)=O)C1OC(C)=O (stereo partly specified) | 0.94 (inactive) | 1.16 | 1.09 |
| Nc1ncnc2c1ncn2C1C[C@H](O)[C@@H](CO)O1 (stereo partly specified) | 0.92 (inactive) | 0.99 | 0.91 |
| COc1cc2c(c3oc4ccccc4c(=O)c13)[C@@H]1C=CO[C@@H]1O2 | 0.91 (inactive) | 0.44 | 0.4 |
| COC(=O)C[C@H]1C(C)(C)C(=O)[C@@H]2CC3=C4CC(=O)O[C@@H](c5ccoc5)[C@]4(C)CCC3C1(C)C2=O (stereo partly specified) | 1.01 (inactive) | 0.78 | 0.78 |
| COC(=O)/C=C/C(C)=C/C=C/C(C)=C/C=C/C=C(C)/C=C/C=C(C)/C=C/C(=O)O | 0.81 (inactive) | 1.29 | 1.05 |
